# Assay results from the supplement of paper PMC8728848.
# Only a selection was taken, and the strongest signals are over-represented in it overall.
# How the values were obtained:
# Assay in all cases: glycan array binding signal (z-score within array); higher = stronger binding
# Details in all cases: glycan notation: IUPAC condensed, linker removed
# [1] = target: Fuc(a1-2)Gal(b1-3)GalNAc(b1-3)Gal
# Method in brief: (§1)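 Glycan array binding is given as a within-array Z-score, which can be read as non-binding when negative. The arrays, 3228 of them, came from the Consortium for Functional Glycomics database and were retained only where the protein sequence was available. Z-scores were averaged across arrays of the same protein sequence at different concentrations or buffers and across linkers.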
# Fuc(a1-2)Gal(b1-3)GlcNAc = target: Fuc(a1-2)Gal(b1-3)GlcNAc
# Method in brief: as §1
# [2] = target: Fuc(a1-2)Gal(b1-3)GlcNAc(b1-3)Gal(b1-4)Glc
# Method in brief: as §1
# [3] = target: Fuc(a1-2)Gal(b1-3)GlcNAc6S
# Method in brief: as §1
# Fuc(a1-2)Gal(b1-4)Glc6S = target: Fuc(a1-2)Gal(b1-4)Glc6S
# Method in brief: as §1
# [4] = target: Fuc(a1-2)[Gal(a1-3)]Gal(b1-3)GalNAc
# Method in brief: as §1
# [5] = target: Fuc(a1-2)[GalNAc(a1-3)]Gal(b1-3)GlcNAc(b1-6)GalNAc
# Method in brief: as §1
# Fuc(a1-3)GlcNAc = target: Fuc(a1-3)GlcNAc
# Method in brief: as §1
# Gal(a1-3)Gal(b1-3)GlcNAc = target: Gal(a1-3)Gal(b1-3)GlcNAc
# Method in brief: as §1
# [6] = target: Gal(a1-3)Gal(b1-3)GlcNAc(b1-6)GalNAc
# Method in brief: as §1
# [7] = target: Gal(a1-4)Gal(b1-3)GlcNAc(b1-2)Man(a1-3)[Gal(a1-4)Gal(b1-3)GlcNAc(b1-2)Man(a1-6)]Man(b1-4)GlcNAc(b1-4)GlcNAc
# Method in brief: as §1
# Gal(a1-6)Glc = target: Gal(a1-6)Glc
# Method in brief: as §1
# Gal(b1-3)Gal(b1-4)GlcNAc = target: Gal(b1-3)Gal(b1-4)GlcNAc
# Method in brief: as §1
# [8] = target: Gal(b1-3)GlcNAc(b1-2)Man(a1-3)[Gal(b1-3)GlcNAc(b1-2)Man(a1-6)]Man(b1-4)GlcNAc(b1-4)GlcNAc
# Method in brief: as §1
# [9] = target: Gal(b1-3)GlcNAc(b1-2)Man(a1-3)[GlcNAc(b1-4)][Gal(b1-3)GlcNAc(b1-2)Man(a1-6)]Man(b1-4)GlcNAc(b1-4)GlcNAc
# Method in brief: as §1
# [10] = target: Gal(b1-3)GlcNAc(b1-3)Gal(b1-3)GlcNAc
# Method in brief: as §1
# [11] = target: Gal(b1-3)[Neu5Ac(a2-6)]GlcNAc(b1-6)Gal(b1-4)Glc
# Method in brief: as §1
# [12] = target: Gal(b1-4)GlcNAc(a1-6)Gal(b1-4)GlcNAc
# Method in brief: as §1
# [13] = target: Gal(b1-4)GlcNAc(b1-2)Man(a1-3)Man(b1-4)GlcNAc(b1-4)GlcNAc
# Method in brief: as §1
# [14] = target: Gal(b1-4)GlcNAc(b1-2)Man(a1-3)[Gal(b1-4)GlcNAc(b1-2)Man(a1-6)]Man(b1-4)GlcNAc(b1-4)GlcNAc
# Method in brief: as §1
# [15] = target: Gal(b1-4)GlcNAc(b1-2)Man(a1-3)[Man(a1-6)]Man(b1-4)GlcNAc(b1-4)GlcNAc
# Method in brief: as §1
# [16] = target: Gal(b1-4)GlcNAc(b1-3)Gal(b1-3)GalNAc
# Method in brief: as §1
# [17] = target: Gal(b1-4)GlcNAc(b1-3)Gal(b1-4)GlcNAc(b1-3)GalNAc
# Method in brief: as §1
# [18] = target: Gal(b1-4)GlcNAc(b1-3)Gal(b1-4)[Fuc(a1-3)]GlcNAc(b1-3)Gal(b1-4)[Fuc(a1-3)]GlcNAc
# Method in brief: as §1
# [19] = target: Gal(b1-4)GlcNAc(b1-3)[Gal(b1-4)GlcNAc(b1-6)]Gal(b1-4)GlcNAc
# Method in brief: as §1
# [20] = target: Gal(b1-4)GlcNAc(b1-3)[GlcNAc(b1-6)]Gal(b1-4)GlcNAc
# Method in brief: as §1
# [21] = target: Gal(b1-4)GlcNAc(b1-6)[Gal(b1-3)]GalNAc
# Method in brief: as §1
# Gal(b1-6)Gal = target: Gal(b1-6)Gal
# Method in brief: as §1
# Gal3S(b1-3)GlcNAc = target: Gal3S(b1-3)GlcNAc
# Method in brief: as §1
# Gal3S(b1-4)Glc = target: Gal3S(b1-4)Glc
# Method in brief: as §1
binder,measurement,setting,value
AMA (Arum maculatun) (protein) MAKLLLLLLLPAIVGLAVPRSAAAVGSNYMLSGETLNTDGRLTNGELTLIMQVDCNLVLYHGGWQSNTANNGRDCKLTLTDFGELVIKSGTGSTVWSSGSKQSMKGNYAAVVHPEGRLVIYGPSVFKINPSGAGLNGLPLRNIPLTNNMLFSGQVLYGDGTLSARNHKLVMQGDCNMVLYGGKYGWQSNTHGNGKYCFAMLTHKGELVIRDDDFKSVWSSKSSSKQGDYVFILQDDSLAIIYGPAVFSTGSKKMISMVTN,glycan array binding signal (z-score),[1],-0.21
same,glycan array binding signal (z-score),Fuc(a1-2)Gal(b1-3)GlcNAc,-0.176
same,glycan array binding signal (z-score),[2],-0.22
same,glycan array binding signal (z-score),[3],-0.207
same,glycan array binding signal (z-score),Fuc(a1-2)Gal(b1-4)Glc6S,-0.208
same,glycan array binding signal (z-score),[4],-0.211
same,glycan array binding signal (z-score),[5],-0.216
same,glycan array binding signal (z-score),Fuc(a1-3)GlcNAc,-0.221
same,glycan array binding signal (z-score),Gal(a1-3)Gal(b1-3)GlcNAc,-0.21
same,glycan array binding signal (z-score),[6],-0.216
same,glycan array binding signal (z-score),[7],5.86
same,glycan array binding signal (z-score),Gal(a1-6)Glc,-0.214
same,glycan array binding signal (z-score),Gal(b1-3)Gal(b1-4)GlcNAc,-0.208
same,glycan array binding signal (z-score),[8],3.15
same,glycan array binding signal (z-score),[9],-0.205
same,glycan array binding signal (z-score),[10],-0.207
same,glycan array binding signal (z-score),[11],-0.198
same,glycan array binding signal (z-score),[12],-0.215
same,glycan array binding signal (z-score),[13],-0.215
same,glycan array binding signal (z-score),[14],3.36
same,glycan array binding signal (z-score),[15],0.479
same,glycan array binding signal (z-score),[16],-0.219
same,glycan array binding signal (z-score),[17],-0.149
same,glycan array binding signal (z-score),[18],-0.209
same,glycan array binding signal (z-score),[19],-0.213
same,glycan array binding signal (z-score),[20],-0.227
same,glycan array binding signal (z-score),[21],-0.212
same,glycan array binding signal (z-score),Gal(b1-6)Gal,-0.208
same,glycan array binding signal (z-score),Gal3S(b1-3)GlcNAc,-0.209
same,glycan array binding signal (z-score),Gal3S(b1-4)Glc,-0.211
